# According to PubChem BioAssay AID590 (National Center for Advancing Translational Sciences (NCATS), 2007):
# Out of some 59,000 compounds screened, about 6,500 (11%) were called active. Another 15% or so got no clear call; they are omitted. Rule as the data show it: active = max dye-equivalent concentration above about 10 nM; inconclusive = mostly about 1.1 nM to 9.6 nM; inactive = weaker than that. The sample as a whole holds a higher share of actives than the screen did.
# Assay: qHTS Assay for Spectroscopic Profiling in A350 Spectral Region
# Conditions: Compound autofluorescence, 340/450 nm, Alexa 350 dye-equivalents; stronger effect = higher value
row,SMILES,max dye-equivalent concentration
1,CS(=O)(=O)Nc1cccc(-c2cncnc2Nc2ccccc2)c1,inactive
2,ClC(Cl)(Cl)C(N1CCN(c2ccccc2)CC1)N1CCN(c2ccccc2)CC1,inactive
3,COc1ccc2c(CC(=O)Nc3nnc(C4CC4)s3)coc2c1,12 nM (active)
4,Cc1cnc(NC(=O)CSc2nnc(-c3ccccc3)n2Cc2ccccc2)s1,inactive
5,Cn1cccc1C(=O)Nc1nccs1,inactive
6,CCOc1ccc(NS(=O)(=O)c2ccc(OCC(=O)NCCCOC)cc2)cc1,inactive
7,CCOc1cc(-c2noc(CCC(=O)N3CCOCC3)n2)ccc1OC,inactive
8,O=S(=O)(c1ccccc1)N1CCC2(CC1)CN(Cc1nccs1)C2,inactive
9,Cn1c(=O)[nH]c(=O)c2c1nc(N(CCO)Cc1ccccc1)n2Cc1ccccc1Cl,inactive
10,Cc1cc(C)c(C#N)c(SCc2ccc3c(c2)OCO3)n1,inactive
11,CCOC(=O)CCc1c(C)c(C#N)c2[nH]c3ccccc3n2c1=O,5400 nM (active)
12,CC1CCc2sc3nc(N4CCN(CCO)CC4)n4ncnc4c3c2C1 (stereo unspecified),inactive
13,CCOC(=O)c1cc2cc(C)ccc2[nH]1,inactive
14,O=C(c1cc(-c2cccs2)on1)N1CCCCC1,inactive
15,Cc1cc(=O)oc(C)c1C(=O)Nc1cnc2ccccc2c1,12 nM (active)
16,CC1(C)Cc2c(C#N)c(SCc3nc4ccccc4[nH]3)nc(N3CCOCC3)c2CO1,23 nM (active)

row,SMILES,max dye-equivalent concentration
1,O=C(Nc1ccc(-c2nnc(-c3ccccc3)o2)cc1)C1CCCO1 (stereo unspecified),inactive
2,COc1ccc(C(=O)Cn2nnc(-c3ccc(N4CCOCC4)cc3)n2)cc1OC,inactive
3,CCc1nnc(NC(=O)c2c(O)c3c([nH]c2=O)CCCC3)s1,inactive
4,CC(C)NC(=O)N1CC[C@@]2(CCCN(C(=O)c3cccn3C)C2)C1,inactive
5,Cc1noc(NS(=O)(=O)c2ccc(N3CC(O)=C(c4ccccc4)C3=N)cc2)c1C,inactive
6,C[C@H](NC(=O)NCCc1ccccc1)C(=O)O,inactive
7,CC(=O)c1cccc(NC(=O)N2CCCC2C(=O)NCCC(C)C)c1 (stereo unspecified),inactive
8,CC(C)Oc1ccc(C2NC(=O)NC2=O)cc1 (stereo unspecified),inactive
9,Fc1ccccc1CCNc1nnnn1-c1ccccc1,inactive
10,Cc1ccccc1NC(=O)c1cc(S(=O)(=O)N2CCOCC2)cs1,inactive
11,COC(=O)C1=C(C)NC2=C(C(=O)c3ccccc32)C1c1ccc(-c2ccc(C(=O)O)cc2)o1 (stereo unspecified),inactive
12,c1ccc(CCn2nnnc2CN2CCN(C3CCCC3)CC2)cc1,inactive
13,COc1ccc(CC(=O)Nc2ccc3c(c2)CCC3)cc1S(=O)(=O)N1CCOCC1,inactive
14,CCCOC(=O)C1=C(C)NC2=C(C(=O)C(C(=O)OC)C(C)C2)C1c1ccc(N(C)C)cc1 (stereo unspecified),22 nM (active)
15,COc1ccc2nc(NC(=O)c3ccc(Br)s3)sc2c1,550 nM (active)
